# Activity calls are given as the source filed them.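 The calls were made as follows, unless noted: active = inhibition at or above 50% at 10 µM; inactive = inhibition below 50%.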
# Columns and labels:
# [1] = inhibitors of TNFa-induced NFkB p65 translocation, primary screen, imaging, HUVEC, MLSMR starter and 10KST1 sets (AID 438;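 active = inhibition above 20% together with a positive visual image hit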;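 also: compound added about 3h40 before a 20 min TNFalpha stimulation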;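 as to inhibition: signal is the nuclear over cytoplasmic p65 intensity ratio per well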); details: HUVEC TNFa-induced p65 nuclear translocation; cell count: measured here: nuclei count (cytotoxicity indicator), at 2.08 µM; inhibition: at 2 µM, stronger effect = higher value, 0% TNFa-plus-vehicle, 100% no-TNFa wells
# [2] = reduction of polyQ htt aggregates in cells – imaging, exon1htt(103Q)mCFP cells, high-content imaging, primary screen (AID 483;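 active = visual image review flags a hit and inhibition of aggregation exceeds 20%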;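 also: compound exposure lasted 3 days before fixation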;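 as to nuclei count: percent of the per-plate median nuclei count of sample wells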); details: exon1htt(103Q)mCFP cell line, aggregate imaging, at 2 µM; inhibition of aggregation: stronger effect = higher value; nuclei count: measured here: cell count, toxicity
# [3] = endothelial E-selectin expression blockers – imaging, HUVEC, immunofluorescence, MLSMR starter and 10KST1 sets, primary screen (AID 487;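 active = visually confirmed hit in the image check and inhibition above 20%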;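 as to inhibition: signal is fraction of cell area covered by stained E-selectin grains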;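 as to nuclei count: 100% = median nuclei count of all wells on the same plate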); details: HUVEC TNFalpha-induced E-selectin immunofluorescence imaging, at 2 µM; inhibition: stronger effect = higher value; nuclei count: measured here: cell number, toxicity
# [4] = molecular target: Voltage-gated potassium channel subunit beta-2 (Rattus norvegicus) (UniProt P62483); assay: inhibitors of rat Kvbeta2 reductase activity – biochemical, NADPH fluorescence, primary screen (AID 622;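 active = fluorescence slope higher than the sample average by over 3 SD, cut at about -0.22 in these data, passing the limit was not always enough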;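 also: slope of raw intensity against log time taken from 70 to 1610 s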); details: recombinant KvBeta, 4-cyanobenzaldehyde reduction, at 10 µM, stronger effect = higher value
# [5] = molecular target: Voltage-gated potassium channel subunit beta-2 (Rattus norvegicus) (UniProt P62483); assay: enhancers of rat Kvbeta2 NADPH turnover – biochemical, NADPH fluorescence, primary screen (AID 623;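 active = NADPH fluorescence slope more negative than the mean of all samples by about 3 SD, 99.7% confidence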;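 also: fluorescence intensity change per second fitted from 20 to 320 s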); details: Recombinant KvBeta, NADPH fluorescence decrease slope, 10 min; at 10 µM; stronger effect = lower value
# [6] = molecular target: Alpha-2C adrenergic receptor (Homo sapiens) (UniProt P18825); assay: compounds altering alpha2C-coupled GIRK flux – cell-based, HEK293 alpha2C/GIRK1/2, thallium flux, primary screen (AID 624;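 active = fluorescence slope after compound addition differing from the mean of all screened samples at 99.7% confidence, in either direction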;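 also: slope of fluorescence ratio to pre-addition baseline per second over 15 to 24 s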); details: thallium flux BTC fluorescence, at 10 µM, actives lie on both sides
# [7] = blockers of RIG-like receptor reporter activation – cell-based, Sendai virus stimulus, luciferase, 10K MLSCN set, TLR/RLR signaling modifier project, primary screen (AID 602276); details: HEK293 RL24 IRF3 luciferase reporter, at 10 µM, stronger effect = higher value;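 also: firefly luciferase from ISG56 promoter only with Renilla not read in this screen; 0% = Sendai virus plus DMSO and 100% = medium plus DMSO without virus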
# [8] = TLR3 IRF3 reporter activation blockers – cell-based, poly I:C stimulus, luciferase, 10K MLSCN set, primary screen (AID 602277;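 active = inhibition of the reporter signal at or above 50%; inactive = inhibition below 50%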); details: HEK293-TLR3 RL24 IRF3 luciferase reporter, at 10 µM, stronger effect = higher value
# Sequence of Voltage-gated potassium channel subunit beta-2 (Rattus norvegicus) (P62483 whole entry, looked up): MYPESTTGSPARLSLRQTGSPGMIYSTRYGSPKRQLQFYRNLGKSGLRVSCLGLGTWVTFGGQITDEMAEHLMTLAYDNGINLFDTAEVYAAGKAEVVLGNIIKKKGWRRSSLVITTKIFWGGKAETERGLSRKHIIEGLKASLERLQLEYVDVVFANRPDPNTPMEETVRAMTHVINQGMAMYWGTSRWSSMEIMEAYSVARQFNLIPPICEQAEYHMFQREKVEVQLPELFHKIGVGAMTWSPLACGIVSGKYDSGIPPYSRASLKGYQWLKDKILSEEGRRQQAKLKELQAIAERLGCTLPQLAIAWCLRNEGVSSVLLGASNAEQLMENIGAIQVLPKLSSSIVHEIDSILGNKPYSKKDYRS
# Sequence of Alpha-2C adrenergic receptor (Homo sapiens) (P18825 whole entry, looked up): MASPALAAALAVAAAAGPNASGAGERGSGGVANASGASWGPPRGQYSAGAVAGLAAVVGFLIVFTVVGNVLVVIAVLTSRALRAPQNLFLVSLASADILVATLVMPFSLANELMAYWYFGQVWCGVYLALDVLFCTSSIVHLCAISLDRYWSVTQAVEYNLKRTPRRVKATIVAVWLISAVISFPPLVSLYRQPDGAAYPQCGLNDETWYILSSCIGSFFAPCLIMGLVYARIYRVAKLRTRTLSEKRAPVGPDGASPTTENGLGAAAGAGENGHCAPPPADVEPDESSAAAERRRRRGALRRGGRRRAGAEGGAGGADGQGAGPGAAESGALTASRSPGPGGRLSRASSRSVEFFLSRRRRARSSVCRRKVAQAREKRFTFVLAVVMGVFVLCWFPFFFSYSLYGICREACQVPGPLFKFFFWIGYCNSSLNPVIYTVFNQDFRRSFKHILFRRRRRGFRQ
SMILES,cell count [1],inhibition [1],inhibition of aggregation [2],nuclei count [2] [%],inhibition [3],nuclei count [3] [%],fluorescence slope [4],NADPH fluorescence slope [5],slope [6],inhibition [7],inhibition [8]
CCOC(=O)c1cccc(NC(=O)CS(=O)(=O)Cc2nc(-c3cccc(OC)c3)oc2C)c1,572,-40.8% (inactive),-19.3% (inactive),106,-15.4% (inactive),102,-0.524 (inactive),-3.5e-05 (inactive),0.00568 (inactive),-5.01% (inactive),12.4% (inactive)
O=S(=O)(c1ccc(S(=O)(=O)N2CCN3CCCC3C2)cc1)N1CCCC1 (stereo not drawn),575,-5.3% (inactive),31.8% (inactive),49.8,34.6% (inactive),85,-0.359 (inactive),-3.4e-05 (inactive),0.00601 (inactive),6.16% (inactive),28.2% (inactive)
CCN(CC)S(=O)(=O)c1ccc(F)cc1,630,2.4% (inactive),-0.6% (inactive),100,-75.6% (inactive),114,-0.506 (inactive),-0.000197 (inactive),0.00613 (inactive),13.9% (inactive),19.3% (inactive)
Cc1ccc(CNC(=O)COC(=O)c2c(C)noc2C)cc1,581,6.9% (inactive),23.2% (inactive),89.7,46% (inactive),57.1,-0.449 (inactive),-4.4e-05 (inactive),0.00349 (inactive),-1.51% (inactive),16.4% (inactive)
Cc1nc2ncnn2c(Nc2ccc3c(c2)OCCO3)c1C,233,-9.3% (inactive),1.4% (inactive),87.4,-57.1% (inactive),97.7,-0.614 (inactive),-4.3e-05 (inactive),0.00442 (inactive),9.15% (inactive),-0.101% (inactive)
CC(=O)Nc1ccc(S(=O)(=O)N2CCN=C2C)cc1,246,7.6% (inactive),14.3% (inactive),86.3,-31.5% (inactive),83.1,-0.62 (inactive),-1.6e-05 (inactive),0.00377 (inactive),3.93% (inactive),19.7% (inactive)
Cc1nnc(SCC(=O)N2CCN(S(=O)(=O)c3ccccc3)CC2)[nH]c1=O,711,9.4% (inactive),7.1% (inactive),103,-39.5% (inactive),127,-0.509 (inactive),-6e-05 (inactive),0.00552 (inactive),3.92% (inactive),13.4% (inactive)
NC(=O)CSc1cn(CCNC(=O)c2cccs2)c2ccccc12,604,-1.4% (inactive),7% (inactive),84.8,19% (inactive),98.2,-0.436 (inactive),-4.5e-05 (inactive),0.00564 (inactive),-2.46% (inactive),23.4% (inactive)
CCC(C)c1ccc(NC(=O)c2cccnc2)cc1 (stereo not drawn),393,18% (inactive),2.8% (inactive),113,-48.5% (inactive),130,-0.395 (inactive),3e-05 (inactive),0.00669 (inactive),-47.8% (inactive),-142% (inactive)
Cc1c(C(=O)N2CCCC2)sc(NC(=O)c2cccs2)c1C#N,706,17.1% (inactive),10.4% (inactive),86.7,-67.6% (inactive),130,-0.504 (inactive),-8.5e-06 (inactive),0.00564 (inactive),14.8% (inactive),12.4% (inactive)
CC1CCCCC1NC(=O)C1CCN(C(=O)NC2CCCCC2)CC1 (stereo not drawn),172,-4.9% (inactive),20.6% (inactive),71.9,2.1% (inactive),79.8,-0.448 (inactive),-4.6e-05 (inactive),0.00366 (inactive),13.5% (inactive),28.2% (inactive)
Cc1cccc(-n2ncc3c(N4CCC5(CC4)OCCO5)ncnc32)c1,617,1.3% (inactive),-14.8% (inactive),97.6,-15.1% (inactive),107,-0.549 (inactive),-6.5e-05 (inactive),0.00695 (inactive),-34.4% (inactive),-101% (inactive)
CCCCSc1nc2c(cnn2-c2ccc(F)cc2)c(=O)[nH]1,619,-10.7% (inactive),13.9% (inactive),81.3,-19.6% (inactive),122,-0.458 (inactive),-3.7e-05 (inactive),0.00558 (inactive),4.85% (inactive),12.8% (inactive)
CCCCOc1ccc(S(=O)(=O)n2c(C)nc3ccccc32)cc1,445,-1.5% (inactive),-1.2% (inactive),102,-286% (inactive),113,-0.387 (inactive),1.3e-05 (inactive),0.00302 (inactive),9.07% (inactive),16.6% (inactive)
Cc1occc1-c1nc(-c2ccncc2)no1,706,7.3% (inactive),6% (inactive),95.3,-46.6% (inactive),126,-0.523 (inactive),1.8e-05 (inactive),0.00583 (inactive),-46.9% (inactive),-90.8% (inactive)
CCOC(=O)N1CCC2(O)CCCCC2C1c1ccc(F)cc1 (stereo not drawn),450,-1.7% (inactive),-11.2% (inactive),108,-73.3% (inactive),109,-0.439 (inactive),1.9e-05 (inactive),0.00629 (inactive),14.6% (inactive),22.6% (inactive)
CC(=O)Nc1nc(=S)ss1,568,-7.2% (inactive),1.3% (inactive),60.9,-28.4% (inactive),120,-0.486 (inactive),-2.6e-05 (inactive),0.00751 (inactive),10.3% (inactive),14.9% (inactive)
O=S(=O)(c1ccccc1)c1nc(-c2cccs2)oc1NCC1CCCO1 (stereo not drawn),566,-1.8% (inactive),11.4% (inactive),108,-17.9% (inactive),104,-0.538 (inactive),5.1e-06 (inactive),0.00406 (inactive),-17.6% (inactive),-20.5% (inactive)
CCOC(=O)c1cc2sc(C)cc2n1CC(=O)Nc1cccc(C)c1C,556,7.5% (inactive),23.7% (inactive),109,-44.9% (inactive),116,-0.342 (inactive),-3.2e-05 (inactive),0.00758 (inactive),-2.4% (inactive),12.7% (inactive)
O=S(=O)(NCc1ccccc1)c1ccc2c(c1)OCCO2,454,-10.7% (inactive),-10.8% (inactive),100,-117% (inactive),121,-0.599 (inactive),-3.9e-05 (inactive),0.00569 (inactive),-0.346% (inactive),-1.95% (inactive)
CC(=O)Nc1ccc(S(=O)(=O)NCC2CCC(C(=O)NCCCN3CCCC3=O)CC2)cc1 (stereo not drawn),318,-0.8% (inactive),5.9% (inactive),112,-15.4% (inactive),106,-0.484 (inactive),-3.3e-05 (inactive),0.00457 (inactive),20.7% (inactive),19.4% (inactive)
Cc1cc(C(=O)CN2C(=O)c3ccccc3C2=O)c(C)n1Cc1cccs1,522,-14.8% (inactive),-1% (inactive),112,-3.3% (inactive),161,-0.517 (inactive),-0.000116 (inactive),0.00475 (inactive),14.6% (inactive),52.1% (active)
COc1ccc(OC)c(NC(=O)CSc2nnc(Cc3cccn3C)n2-c2ccc(F)cc2)c1,671,-3.4% (inactive),14.8% (inactive),86.6,-40.2% (inactive),106,-0.609 (inactive),1.6e-05 (inactive),0.00527 (inactive),19.4% (inactive),30.1% (inactive)
COc1ccc(-c2noc(COc3ccc(C)c(C)c3)n2)cc1OC,334,2.7% (inactive),8.8% (inactive),97.9,21.9% (inactive),108,-0.316 (inactive),-6.4e-05 (inactive),0.00562 (inactive),-1.39% (inactive),98.1% (active)
CCCNC(=O)NC(C(=O)OC)C12CC3CC(CC(C3)C1)C2 (stereo not drawn),308,-6.2% (inactive),19.6% (inactive),76.7,-52.3% (inactive),123,-0.321 (inactive),-1.6e-05 (inactive),0.00242 (inactive),12.2% (inactive),23.2% (inactive)
CCC(=O)Nc1c2c(nn1-c1ccccc1C)CSC2,592,8.9% (inactive),-2.1% (inactive),114,31.2% (inactive),99.7,-0.614 (inactive),-1.7e-05 (inactive),0.00682 (inactive),14.2% (inactive),21.4% (inactive)
COc1ccc2c(CC(=O)Nc3ccc(OC)c(NS(=O)(=O)c4ccc(F)cc4)c3)coc2c1,403,-1.4% (inactive),2.9% (inactive),116,-29.3% (inactive),100,-0.275 (inactive),-8.3e-06 (inactive),0.00715 (inactive),9% (inactive),18.5% (inactive)
CSC1=C(C#N)C(c2ccc(Cl)cc2)C2=C(CC(C)(C)CC2=O)N1 (stereo not drawn),391,-3.3% (inactive),29.1% (inactive),81.5,-5.3% (inactive),108,-0.416 (inactive),5.8e-06 (inactive),0.00657 (inactive),1.71% (inactive),24.5% (inactive)
